# Data taken from the supplement of paper PMC6555819.
# What was measured:
# Assay in all cases: PBM binding z-score (relative to random genomic background probes); higher = stronger binding; sequences stand for … in GC…GCGATTGACAGCGTAGAATGAAGG
# [1] = test system: FXR:RXRa (NR concentration 270 nM, RXRa partner concentration 90 nM)
# Method in brief: (§1)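 Binding buffer was PBS pH 7.4 with 2% milk, 0.02% Triton X-100, 1 mM DTT, 0.2 mg/mL BSA and 0.4 mg/ml salmon testes DNA. In it, ligand-free nuclear receptor dimers were incubated 1 h on custom Agilent 4×180K protein-binding microarrays carrying double-stranded probes. Antibodies against each partner (one per run) detected binding, and z-scores were calculated against random background probes after regression normalization of scanned fluorescence.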
# [2] = test system: LXRa:RXRa (NR concentration 270 nM, RXRa partner concentration 90 nM)
# Method in brief: as §1
# [3] = test system: LXRa homodimer (NR concentration 270 nM)
# Method in brief: as §1
# [4] = test system: LXRb:RXRa (NR concentration 270 nM, RXRa partner concentration 90 nM)
# Method in brief: as §1
# [5] = test system: LXRb homodimer (NR concentration 270 nM)
# Method in brief: as §1
# [6] = test system: PPARa:RXRa (NR concentration 270 nM, RXRa partner concentration 90 nM)
# Method in brief: as §1
# [7] = test system: PPARg:RXRa (NR concentration 180 nM, RXRa partner concentration 90 nM)
# Method in brief: as §1
# [8] = test system: PPARg:RXRa 270nM:90nM, anti-RXR (NR concentration 270 nM, RXRa partner concentration 90 nM)
# Method in brief: as §1
# [9] = test system: PPARg:RXRa 30nM:10nM, anti-RXR (NR concentration 30 nM, RXRa partner concentration 10 nM)
# Method in brief: as §1
# [10] = test system: PPARg:RXRa 90nM:30nM, anti-RXR (NR concentration 90 nM, RXRa partner concentration 30 nM)
# Method in brief: as §1
# [11] = test system: PPARg:RXRa DBDmut IVT, anti-RXR (DBD mutation: RXRa K156A/R161A, NR concentration 270 nM, RXRa partner concentration 90 nM)
# Method in brief: as §1
# [12] = test system: PPARg:RXRa IVT, anti-PPARg (NR concentration 270 nM, RXRa partner concentration 90 nM)
# Method in brief: as §1
# [13] = test system: PPARg DBDmut:RXRa IVT, anti-PPARg (DBD mutation: PPARg1 K132A/R137A, NR concentration 270 nM, RXRa partner concentration 90 nM)
# Method in brief: as §1
# [14] = test system: PPARg DBDmut IVT, anti-PPARg (DBD mutation: PPARg1 K132A/R137A, NR concentration 270 nM)
# Method in brief: as §1
# [15] = test system: PPARg homodimer (NR concentration 180 nM)
# Method in brief: as §1
# [16] = test system: PXR:RXRa (NR concentration 270 nM, RXRa partner concentration 90 nM)
# Method in brief: as §1
# [17] = test system: PXR homodimer (NR concentration 270 nM)
# Method in brief: as §1
# [18] = test system: RARa:RXR (NR concentration 270 nM, RXRa partner concentration 90 nM)
# Method in brief: as §1
# [19] = test system: RARa homodimer (NR concentration 270 nM)
# Method in brief: as §1
# [20] = test system: RARb:RXRa (NR concentration 270 nM, RXRa partner concentration 90 nM)
# Method in brief: as §1
Sequence,PBM binding z-score [1],PBM binding z-score [2],PBM binding z-score [3],PBM binding z-score [4],PBM binding z-score [5],PBM binding z-score [6],PBM binding z-score [7],PBM binding z-score [8],PBM binding z-score [9],PBM binding z-score [10],PBM binding z-score [11],PBM binding z-score [12],PBM binding z-score [13],PBM binding z-score [14],PBM binding z-score [15],PBM binding z-score [16],PBM binding z-score [17],PBM binding z-score [18],PBM binding z-score [19],PBM binding z-score [20]
CCTAGCAGGCCAATCTGGGTCACTTAAGGCTTGA,0.716,1.48,-0.236,0.733,-0.723,2.96,1.68,2.03,-0.218,1.33,4.27,5.04,0.275,-0.588,1.03,1.16,-0.589,1.62,-0.727,1.55
ATCTCTAGGTAACGAGTTCAGTGAAAGAGAGGAC,0.481,0.764,0.708,0.738,0.449,2.04,1.69,1.73,0.509,1.26,4.09,3.44,0.909,0.668,0.806,2.31,2.89,0.857,0.668,1.35
CCTAGTTGGTCAAGGTCACCCACGCTATAGGTAC,4.05,3.51,2.14,3.51,0.583,4.14,2.93,3.43,1.1,2.35,1.97,3.64,0.717,1.37,4.86,4.16,2.4,4.82,3.27,4.16
CCGGGTAGGTTATGGGGCATTCAGGCAACGGTGA,0.235,0.484,0.0736,0.904,-0.348,1.54,2.18,3.16,0.788,2.58,0.0778,1.73,-0.642,-0.773,0.724,0.144,0.122,0.51,0.0053,1.1
CGAACTCGGTCATCCAGGACAGTGAATACATTGA,1.39,0.744,0.283,0.275,-0.494,0.964,1.14,0.895,0.134,0.455,3.58,2.52,0.285,0.0941,0.363,0.205,-0.0652,0.856,0.205,2.31
TCTTGTAGATCAAGCAGGTTAAGAAAGCCTGAGT,0.0308,0.414,-0.381,0.385,-0.415,0.741,-0.57,1.21,2.46,1.7,1.72,0.78,0.218,0.401,0.138,0.519,0.388,0.546,-0.0455,0.228
